# From PubChem
# An excerpt weighted towards active compounds, which were near 4.3% of everything screened.
# esBAF inh = blocks esBAF chromatin remodeling in mouse ES cells; Bmi1-luciferase knock-in reporter, 24 h; 100% = twice the neutral-well signal; reporter increase, % at 12.5 µM; 350,000 tested, 2% active; in the data active = activation above about 40%; inconclusive = no clear call, values can overlap the other calls;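 note: 0% = median of the plate's neutral control wells and 100% = double that signal; a rise in the Bmi1 reporter signal indicates esBAF inhibition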
# HSF1 inh = HSF1 inhibition; NIH3T3-HGL HSE-luciferase, MG132-induced, luminescence 8 h; stronger effect = lower value; activity change, negative = inhibition, % at 7.5 µM (by protocol); 300,000 tested, 0.77% active;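 active = more than half of replicate wells show activity change below -50%, luminescence cut by over half; inconclusive = some wells, but at most half, below -50%; inactive = no replicate well below -50%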;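 note: luciferase reports HSF-1 transcriptional activity via heat shock element; 0% = median of DMSO wells and -100% = zero luminescence signal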
# HSF-1 act = increases HSF-1 driven luciferase reporter signal | activation, % at 9 µM | NIH3T3-HGL HSF-1 luciferase reporter, MG132, 8 h; 100% = twice DMSO control signal | 300,000 tested, 1.7% active | AID 504408;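 active = mean replicate activation of at least 50% with a set share of replicates each reaching 50%; inconclusive = only one of those two conditions met; inactive = mean below 50% and too few replicates reaching it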;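 note: 0% = median of the neutral control wells and 100% = twice that signal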
# Wnt bcat act = activates Wnt/beta-catenin signaling in a reporter cell assay; activator, plate reader; 300,000 tested, 1.2% active; AID 743398; activation, % at 9.35 µM; in the data active = activation above about 30%, passing the limit was not always enough; inconclusive = no clear call, values can overlap the other calls;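 note: 0% = neutral control wells and 100% = positive control wells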
# SMARCA2 activ = activators of SMARCA2 function; activation, % at 9.1 µM; AID 652017; 370,000 tested, 1% active; MG213 cells, MMTV-luciferase reporter, dexamethasone, overnight; in the data active = activation above about 7.8%;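 note: 0% = vehicle wells and 100% = reference activator wells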
# MITF TRPM1 HTS = increases MITF-driven TRPM1 promoter luciferase signal; 300,000 tested, 0.75% active; SK-MEL-5 TRPM1-promoter luciferase, 24 h; % of positive control, neutral wells = 0; activation, % at 12.5 µM; AID 588334;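 active = mean activation of at least 80% with every replicate also reaching 80%; inconclusive = mean reaches 80% but some replicate falls short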;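 note: 0% = neutral control wells and 100% = parthenolide positive control wells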
# esBAF Ring1 qPCR = confirmation of esBAF inhibitors: Ring1 de-repression in mouse ESCs; shares compounds with esBAF inh; mouse ESC E14, Ring1 mRNA RT-qPCR fold change; fold change at 33 µM; 550 tested, under 10 active; AID 743176;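 active = Ring1 gene expression raised more than 2-fold over untreated cells in both replicates at either tested dose; inconclusive = only one replicate above 2-fold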;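 note: Ring1 transcript normalised to actin housekeeping signal by TaqMan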
# Fgf4 repress = confirmation of esBAF inhibitors: Fgf4 repression in mouse ESCs. Fgf4 expression fold change at 33 µM. shares compounds with esBAF inh. AID 743177. 550 tested, 4% active. mouse ESC E14, Fgf4 mRNA qPCR fold change; stronger effect = lower value;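 active = Fgf4 expression under 0.8 fold of control in both repeat measurements at one or both tested doses; inconclusive = under 0.8 fold in just a single repeat measurement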;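 note: Fgf4 transcript normalised to actin in duplex TaqMan qPCR; cells exposed to compound for 24 h before lysis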
# esBAF Bmi1 qPCR = confirmation of esBAF inhibitors: Bmi1 de-repression in mouse ESCs | AID 743180 | 550 tested, under 10 active | fold change at 33 µM | shares compounds with esBAF inh | mouse ESE14 ES cells, Bmi1 mRNA qPCR fold; stronger effect = higher value;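 active = Bmi1 expression fold change above 6 at either tested concentration, seen in replicate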;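 note: higher fold means more Bmi1 de-repression and stronger esBAF inhibition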
# A549 cytotox = cytotoxicity in A549 cells; cell viability change % (negative = cytotoxic), % at 25 µM, hits read low; shares compounds with esBAF inh; plate reader; AID 743188; 550 tested, under 10 active; call rule not given here
# HepG2 cytotox SP = cytotoxicity in HepG2 cells | activity change, negative = inhibition, % at 25 µM | plate reader; stronger effect = lower value | 550 tested, 4% active | shares compounds with esBAF inh; in the data active = activity change below about -50%
# HEK293 cytotox SP = kills or reduces viability of HEK293 cells; shares compounds with esBAF inh; HEK293 cytotoxicity, plate reader; activity change, negative = inhibition, % at 25 µM, hits read low; AID 743190; 550 tested, 3% active; in the data active = activity change below about -38%, passing the limit was not always enough
# The depositor's hits bear a star; ? = inconclusive; · = not tested or not shown.
SMILES,esBAF inh,HSF1 inh,HSF-1 act,Wnt bcat act,SMARCA2 activ,MITF TRPM1 HTS,esBAF Ring1 qPCR,Fgf4 repress,esBAF Bmi1 qPCR,A549 cytotox,HepG2 cytotox SP,HEK293 cytotox SP
COc1ccc(N(CC(=O)N/N=C/c2cc3ccc(OC)cc3nc2Cl)S(=O)(=O)c2ccccc2)cc1,·,29,59*,·,·,·,·,·,·,·,·,·
O=c1cc(-c2ccncc2)oc2ccccc12,-12,·,·,2,0,·,·,·,·,·,·,·
O=C(C[C@H]1CC[C@H](NC(=O)Nc2ccc3c(c2)OCO3)[C@H](CO)O1)NCc1ccc(F)cc1,-5,·,·,·,·,·,·,·,·,·,·,·
Cc1ccsc1CN(C)C(=O)C1CCC(=O)N(CCc2cccc(F)c2)C1 (stereo unspecified),65*,13,21,0,2,48,1.4,0.97,1.7,-6,-21,-9
CC(=O)c1c(C)[nH]c(C(=O)Nc2cccc(C)c2C)c1C,7,-3,-9,0,-3,1,·,·,·,·,·,·
Fc1ccc(Nc2nnc(-c3ccncc3)s2)cc1Cl,67*,·,·,1,1,·,1.2,0.88,1.6,-6,-25,-2
O=C(c1cc2c(s1)-c1ccccc1OC2)N1CCCC1,76*,11,11,55*,3,34,1.1,0.97,2,-6,21,-26
Cc1noc(C)c1NC(=O)Nc1ccc2c(c1)CC(=O)N([C@H](C)CO)C[C@@H](C)[C@H](CN(C)C(=O)Nc1ccc(C(F)(F)F)cc1)O2,0,·,·,·,·,·,·,·,·,·,·,·
COc1cc(/C=C/c2ccc(O)cc2)cc(OC)c1,61*,23,33,2,3,·,0.95,0.97,2,-4,-35,2
O=S(=O)(c1ccc2ccccc2c1)N1CCN(S(=O)(=O)c2c(F)cccc2F)CC1,80*,·,·,22,7,55,1.1,?,1.3,-10,-8,-5
Cc1noc(C)c1NC(=O)N(C)C[C@H]1Oc2ccc(NC(=O)Cc3cn(C)c4ccccc34)cc2C(=O)N([C@H](C)CO)C[C@H]1C,-10,·,·,·,·,·,·,·,·,·,·,·
CO[C@H]1CN(C)C(=O)c2cc(NS(=O)(=O)Cc3ccccc3)ccc2OC[C@H](C)NC[C@H]1C,-1,·,·,·,·,·,·,·,·,·,·,·
O=C(Cc1ccccc1)N/N=C/c1ccccc1OCc1ccc(Cl)cc1,101*,29,34,·,1,69,1.2,?,2.7,-17,10,-14
CCCN1C(=O)S/C(=C\c2ccc(N3CCOCC3)o2)C1=O,?,68,93*,2,6,52,·,·,·,·,·,·
C[C@H](CO)N1C[C@H](C)[C@H](CN(C)C(=O)c2ccccc2F)Oc2ncc(-c3cccnc3)cc2C1=O,-4,·,·,·,·,·,·,·,·,·,·,·
COc1ccc(NC(=O)Nc2ccc3c(c2)C(=O)N([C@@H](C)CO)C[C@@H](C)[C@H](CN(C)C(=O)NC2CCCCC2)O3)cc1,20,·,·,·,·,·,·,·,·,·,·,·
C[C@@H]1CN([C@@H](C)CO)C(=O)c2cc(NC(=O)Nc3cccc4ccccc34)ccc2O[C@@H](C)CCCCO[C@H]1CN(C)C(=O)CCCN(C)C,0,·,·,·,·,·,·,·,·,·,·,·
COc1cc(CNc2ccc(N3CCN(C(C)=O)CC3)cc2)ccc1OCc1ccc(F)cc1,58*,·,·,16,-1,-31,2.2*,1.3,2.3,-5,-23,-29
C[C@@H]1CN([C@@H](C)CO)S(=O)(=O)c2ccc(Br)cc2O[C@H]1CN(C)S(=O)(=O)c1ccc(F)cc1,0,·,·,·,·,·,·,·,·,·,·,·
CCOC(=O)C1(Cc2cccc(OC)c2)CCCN(C(=O)c2cc(C)[nH]n2)C1 (stereo unspecified),·,15,28,11,1,52,·,·,·,·,·,·
CCOC(=O)NC(=O)CSc1nc2ccc(OCC)cc2[nH]1,·,5,0,-2,-1,-9,·,·,·,·,·,·
O=C1c2ccccc2-c2onc3ccc(N4CCCC4)c1c23,·,59,93*,-10,3,-24,·,·,·,·,·,·
C=CCn1c(NCc2ccc(OC)cc2O)nc2ccccc21,61*,12,33,4,6,·,1,0.96,1.8,-5,-68*,-11
C[C@@H]1CN([C@@H](C)CO)S(=O)(=O)c2ccc(-c3ccc(F)cc3)cc2O[C@H]1CN(C)C(=O)C1CC1,37,·,·,·,·,·,·,·,·,·,·,·
Cc1ccc(Cl)cc1-c1cc(C(=O)Nc2ccc(F)cc2)[nH]n1,63*,·,·,-1,1,·,1.1,0.97,1.7,2,-17,-9
O=C(C[C@H]1CC[C@H]2[C@@H](COC[C@@H](O)CN2C(=O)Nc2ccc(Cl)cc2)O1)NC1Cc2ccccc2C1,30,·,·,·,·,·,·,·,·,·,·,·
CN(C)C(=O)C[C@H]1CC[C@H](NC(=O)C2CC2)[C@@H](CO)O1,-10,·,·,·,·,·,·,·,·,·,·,·
